For some of these results: Potency and affinity values are given separately. Results filed as inconclusive are left out. Some of the results follow. Calls of active or inactive are those of the source. Unless noted, no rule for the calls is given here.
Columns and labels:
[1] = IOSE-T80 viability loss, PAX8-independent line – cell-based, cherry-pick, selectivity assay for PAX8 inhibitor project, dose response (AID 687032;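 active = fitted half-maximal concentration for viability loss no higher than twice the top valid dose, in every repeat run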;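 also: cells exposed to compound for 96 h before reading; 0% = neutral control wells and -100% = 2 µM mitoxantrone kill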)
[2] = CMV-driven luciferase expression suppression in HEK293 – cell-based, luminescence, dry powder, counter-screen for Pax8 inhibitor project, dose response (AID 743020;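 active = signal-lowering compounds whose fitted half-maximal concentration is at or below twice the top tested dose in every run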;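 also: HEK293 cells stably expressing the CMV luciferase reporter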)
[3] = general cell-killing toxicity readout – plate reader, dry powder samples, cytotoxicity control for PAX8 inhibitor project, dose response (AID 743021)
[4] = IGROV1 cell killing – plate reader, dry powder samples, PAX8 inhibitor project, dose response (AID 743043);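 also: more negative means fewer viable cells or more cytotoxicity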
[5] = OVCAR-3 cell viability loss – plate reader, dry powder samples, PAX8 inhibitor project, dose response (AID 743044); conditions: max activity: at 35 µM, active compounds read low unless noted
[6] = toxicity toward immortalized ovarian surface epithelium – cell-based, plate reader, dry powder samples, cytotoxicity control for PAX8 inhibitor project, dose response (AID 743045);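 also: 0% = neutral control median and -100% = positive control median; more negative values mean more cell killing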
[7] = A2780 cell killing – plate reader, dry powder samples, cytotoxicity control, dose response (AID 743046);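 also: 0% = neutral control wells and -100% = cytotoxic reference compound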
[8] = OVCAR8 cell viability loss – plate reader, dry powder samples, PAX8 project, dose response (AID 743197)
[9] = RMG-1 ovarian cancer cell viability loss – cherry-pick, dose response (AID 687029;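 active = signal drop whose fitted half-maximal concentration is at most twice the top valid dose, in every test run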;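 also: cells exposed to compound for 96 hours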)
[10] = small-molecule DNA binding by polarization – biochemical, fluorescence polarization, cherry-pick, counter-screen for EWS/Fli inhibitor project, dose response (AID 720586;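 active = fitted curve reaches a 35% signal fall AC35 below twice the sample's top valid tested dose, actives reach about 48 µM in these data; inactive = the rest, including activity in the rising direction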;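 also: 0% = neutral control median and -100% = 10 µM mitoxantrone control median; lower polarization ratio signals compound binding to DNA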)

COc1ccc(NC(=O)Nc2ccc3c(c2)C(=O)N([C@@H](C)CO)C[C@@H](C)[C@@H](CN(C)Cc2ccc(C(F)(F)F)cc2)O3)cc1
inactive: outcome [1] | outcome [2] | outcome [3] | outcome [4] | max activity [5] -14.9% [at 0.5 µM, active compounds read low] | outcome [6] | outcome [7] | outcome [8]

COc1ccc(-c2cc(C(F)(F)F)nc(S(=O)(=O)CCCC(=O)Nc3cc(C)on3)n2)cc1OC
inactive: outcome [9] | outcome [3] | outcome [7]

COc1ccc(S(=O)(=O)Nc2ccc3c(c2)C(=O)N([C@H](C)CO)C[C@H](C)[C@H](CN(C)S(=O)(=O)c2ccc(F)cc2)OCCCC[C@H](C)O3)cc1
inactive: outcome [9] | outcome [3] | outcome [4] | max activity [5] -7.5% | outcome [6] | outcome [7] | outcome [8]

C[C@@H]1CCCCO[C@H](CN(C)Cc2ccncc2)[C@H](C)CN([C@H](C)CO)C(=O)c2cc(NC(=O)Nc3ccc(C(F)(F)F)cc3)ccc2O1
inactive: outcome [1] | outcome [2] | outcome [3] | outcome [4] | outcome [6] | outcome [7] | outcome [8]

C[C@H](CO)N1C[C@H](C)[C@H](CN(C)CC2CCCCC2)OCCCC[C@H](C)Oc2ccc(NC(=O)Nc3ccccc3)cc2C1=O
inactive: outcome [9] | outcome [3] | outcome [6] | outcome [7] | outcome [8]

C[C@@H]1CCCCO[C@H](CN(C)C(=O)c2ccccc2)[C@H](C)CN([C@@H](C)CO)C(=O)c2cc(NC(=O)Nc3ccc(C(F)(F)F)cc3)ccc2O1
inactive: outcome [1] | outcome [2] | outcome [3] | outcome [4] | outcome [6]

O=C(CCS(=O)(=O)c1ccccc1)Nc1nc2ccc(F)cc2s1
inactive: outcome [9] | outcome [3] | outcome [6] | outcome [7]

O=C(c1ccc(Br)cc1)c1cc([N+](=O)[O-])ccc1N1CCCCC1
inactive: outcome [9] | outcome [3]

CS(=O)(=O)Nc1ccc2c(c1)[C@@H]1C[C@@H](CC(=O)NCc3ccc(-c4ccccc4)cc3)O[C@@H](CO)[C@@H]1O2
inactive: outcome [1] | outcome [2]

O=C(CCl)Nc1cc2[nH]c(=O)[nH]c2cc1Br
inactive: outcome [9] | outcome [3]

C[C@@H]1CCCCO[C@H](CN(C)Cc2ccc(C(F)(F)F)cc2)[C@@H](C)CN([C@@H](C)CO)C(=O)c2cc(NC(=O)c3ccccc3)ccc2O1
inactive: outcome [9] | outcome [6] | outcome [7]

C[C@H](CO)N1C[C@H](C)[C@@H](CN(C)S(=O)(=O)c2ccc(Cl)cc2)OCCCC[C@H](C)Oc2ccc(NS(=O)(=O)c3ccc(F)cc3)cc2C1=O
inactive: outcome [1] | outcome [2] | outcome [3] | outcome [4] | outcome [6] | outcome [8]

C[C@H]1CCCCO[C@@H](CN(C)Cc2ccncc2)[C@@H](C)CN([C@@H](C)CO)C(=O)c2cc(NC(=O)Nc3ccc(C(F)(F)F)cc3)ccc2O1
inactive: outcome [1] | outcome [2] | outcome [3] | outcome [4] | max activity [5] -18.9% [at 16 µM, active compounds read low] | outcome [6] | outcome [7]

Cc1ccc(S(=O)(=O)Nc2ccc3c(c2)C(=O)N([C@H](C)CO)C[C@H](C)[C@@H](CN(C)S(=O)(=O)c2ccc(F)cc2)OCCCC[C@H](C)O3)cc1
inactive: outcome [1] | outcome [2] | outcome [3]

C[C@@H]1CCCCO[C@H](CN(C)C(=O)Cc2ccccc2)[C@@H](C)CN([C@@H](C)CO)C(=O)c2cc(NS(=O)(=O)c3ccc(Cl)cc3)ccc2O1
inactive: outcome [9] | outcome [3] | outcome [4] | outcome [6]

C[C@H]1CN([C@@H](C)CO)S(=O)(=O)c2ccc(C#Cc3ccccc3F)cc2O[C@H]1CN(C)C(=O)c1ccc2c(c1)OCO2
inactive: outcome [1] | outcome [2] | outcome [3] | outcome [4] | max activity [5] -13% | outcome [6] | outcome [7] | outcome [8]

Oc1ccc(C[C@H]2CNC(=S)N2CC2CCCN2C[C@H](Cc2ccc(O)cc2)N2C[C@H](Cc3ccccc3)N(CC3CCCCCC3)C2=S)cc1 (stereo partly specified)
inactive: outcome [1] | outcome [2] | outcome [3]

CC(C)(C)c1nnc(NC(=O)CCS(=O)(=O)c2ccccc2)s1
inactive: outcome [9] | outcome [3] | outcome [6] | outcome [7]

CN(C)CCCN(C(=O)CCOc1ccccc1)c1nc2c(F)cccc2s1
inactive: outcome [9] | outcome [3] | outcome [6] | outcome [7]

C[C@@H]1CCCCO[C@@H](CN(C)Cc2ccncc2)[C@H](C)CN([C@@H](C)CO)C(=O)c2cc(NC(=O)Nc3ccc(C(F)(F)F)cc3)ccc2O1
inactive: outcome [1] | outcome [2] | outcome [3] | outcome [4] | outcome [6] | outcome [7]

C[C@H]1CN([C@@H](C)CO)S(=O)(=O)c2ccc(C#Cc3ccncc3)cc2O[C@@H]1CN(C)C(=O)Nc1ccc2c(c1)OCO2
inactive: outcome [1] | AC35 [10] | outcome [2] | outcome [3]

C[C@H]1CCCCO[C@H](CN(C)C(=O)Nc2ccc(C(F)(F)F)cc2)[C@@H](C)CN([C@@H](C)CO)C(=O)c2cc(NS(=O)(=O)c3cccs3)ccc2O1
inactive: outcome [1] | outcome [2] | outcome [3] | outcome [4] | max activity [5] -51.4% | outcome [6] | outcome [7] | outcome [8]

C[C@@H]1CN([C@@H](C)CO)C(=O)c2cc(NC(=O)CCC(F)(F)F)ccc2O[C@@H](C)CCCCO[C@H]1CN(C)Cc1ccc(C(F)(F)F)cc1
inactive: outcome [9] | outcome [3] | outcome [6] | outcome [7]

COc1ccc(CN(C)C[C@H]2OCCCC[C@H](C)Oc3ccc(NC(=O)Nc4ccc(C(F)(F)F)cc4)cc3C(=O)N([C@H](C)CO)C[C@H]2C)cc1
inactive: outcome [1] | outcome [2] | outcome [3] | outcome [6] | outcome [7]

C[C@@H]1CN([C@H](C)CO)C(=O)c2cc(NS(=O)(=O)c3ccc(F)cc3)ccc2O[C@@H](C)CCCCO[C@@H]1CN(C)Cc1ccccc1
inactive: outcome [1] | outcome [2] | outcome [4] | outcome [6] | outcome [7]

COc1ccc(S(=O)(=O)N(C)C[C@@H]2OCCCC[C@H](C)Oc3ccc(NS(=O)(=O)c4ccccc4)cc3C(=O)N([C@H](C)CO)C[C@H]2C)cc1
inactive: outcome [1] | outcome [2] | outcome [3] | outcome [6] | outcome [7]

C[C@@H]1CN([C@H](C)CO)C(=O)c2cc(NS(=O)(=O)c3ccc(Cl)cc3)ccc2O[C@@H](C)CCCCO[C@H]1CN(C)C(=O)Nc1ccc(C(F)(F)F)cc1
inactive: outcome [1] | outcome [3] | outcome [6]

Cc1cccc(-c2ccc(C3[C@@H]4CN(C(=O)Nc5ccc(C(F)(F)F)cc5)C[C@H]3N4)cc2)c1 (stereo partly specified)
inactive: outcome [1] | outcome [2] | outcome [7]

C#CCN(C[C@@H]1[C@@H](OC(=O)NCc2ccccc2F)[C@@H](OC(=O)NCc2ccccc2F)Cn2c(=O)ccc(=O)n21)S(=O)(=O)c1ccc(C)cc1
inactive: outcome [1] | outcome [3]

C[C@@H]1CCCCO[C@@H](CN(C)Cc2ccc(Cl)c(Cl)c2)[C@@H](C)CN([C@@H](C)CO)C(=O)c2cc(NC(=O)Nc3ccccc3)ccc2O1
inactive: outcome [1] | outcome [2] | outcome [3] | outcome [6] | outcome [7] | outcome [8]

C[C@@H]1CN([C@@H](C)CO)S(=O)(=O)c2ccc(C#Cc3ccncc3)cc2O[C@H]1CN(C)C(=O)Nc1ccc2c(c1)OCO2
inactive: outcome [1] | outcome [2] | outcome [3] | outcome [4] | outcome [8]

C[C@H]1CCCCO[C@H](CN(C)C(=O)Nc2cccc3ccccc23)[C@@H](C)CN([C@@H](C)CO)C(=O)c2cc(NS(=O)(=O)c3ccc(Cl)cc3)ccc2O1
inactive: outcome [1] | outcome [2] | outcome [3] | max activity [5] -25.9% | outcome [6] | outcome [7]

C[C@@H]1CN([C@@H](C)CO)C(=O)c2cc(NS(=O)(=O)c3ccccc3)ccc2O[C@@H]1CN(C)Cc1ccc(C(=O)Nc2ccccc2N)cc1
inactive: AC35 [10]

COC(=O)Cc1[nH]n(-c2nc3ccccc3s2)c(=O)c1C(C)=Nc1ccc(OC)cc1
inactive: AC35 [10]

C[C@@H]1CN([C@H](C)CO)C(=O)c2cc(NC(=O)Nc3ccc(F)cc3)ccc2O[C@@H](C)CCCCO[C@@H]1CN(C)Cc1ccc(C(F)(F)F)cc1
inactive: outcome [1] | outcome [3] | outcome [4] | outcome [6] | outcome [7]

CN1c2ccc(-c3cccc(C#N)c3)cc2[C@H]2[C@H](CCN2S(=O)(=O)c2ccccc2F)[C@H]1CO
inactive: outcome [1] | outcome [3] | outcome [6]

C[C@@H]1CCCCO[C@H](CN(C)S(=O)(=O)c2ccc(F)cc2)[C@H](C)CN([C@@H](C)CO)C(=O)c2cc(NS(=O)(=O)c3ccc(Cl)cc3)ccc2O1
inactive: outcome [1] | outcome [2] | outcome [4] | max activity [5] -28.2% | outcome [6] | outcome [7] | outcome [8]

COc1ccccc1C#Cc1ccc2c(c1)O[C@@H](CN(C)Cc1ccncc1)[C@H](C)CN([C@H](C)CO)S2(=O)=O
inactive: outcome [1] | outcome [2] | outcome [6] | outcome [7]

C[C@H]1CN([C@@H](C)CO)C(=O)Cc2cc(NC(=O)NC3CCCCC3)ccc2O[C@@H]1CN(C)Cc1ccc(-c2ccccc2)cc1
inactive: outcome [1] | outcome [2] | outcome [4] | max activity [5] 18.6% [at 1 µM, active compounds read low] | outcome [6] | outcome [7] | outcome [8]

C[C@@H]1CCCCO[C@H](CN(C)C(=O)Nc2cccc3ccccc23)[C@H](C)CN([C@@H](C)CO)C(=O)c2cc(NS(=O)(=O)c3ccc(Cl)cc3)ccc2O1
inactive: outcome [1] | outcome [2] | outcome [6] | outcome [7]

Reference: PubChem BioAssay
